# Experimental data reported in PubChem BioAssay (NCI).
# The panel holds about 79,000 compounds, 15% with a hit somewhere; the sample as a whole holds those more often. Values without a mark were called inactive. Active and inactive are the calls of the source. Rule as the data show it: active = growth inhibition above about 70%; inactive = the rest.
# Columns and labels:
# [1] = NCI Yeast Anticancer Drug Screen. Data for the rad50 strain (AID 155);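 also: 0% = growth of vehicle-only cultures of the same strain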; details: S. cerevisiae rad50 strain growth inhibition, hits give high values
# In short: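 Vehicle-treated cultures provide the reference for the growth inhibition reported for compound-exposed, repair-deficient yeast.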
# [2] = NCI Yeast Anticancer Drug Screen. Data for the mec2-1 strain (AID 157); details: S. cerevisiae mec2-1 strain, hits give high values
# In short: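 Vehicle-treated cultures served as reference for growth inhibition of compound-exposed mec2-1 yeast.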
# [3] = NCI Yeast Anticancer Drug Screen. Data for the sgs1 mgt1 strain (AID 161);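 also: 0% = growth of cultures given vehicle only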; details: S. cerevisiae sgs1 mgt1 strain, hits give high values
# In short: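 Inhibition of yeast growth, normalised to vehicle-treated controls, is reported for a strain bearing genetic alterations in DNA damage repair.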
# [4] = NCI Yeast Anticancer Drug Screen. Data for the cln2 rad14 strain (AID 165);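 also: 0% = growth equal to vehicle treated cultures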; details: S. cerevisiae cln2 rad14 strain, hits give high values
# In short: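 Each compound was tested on cln2 rad14 yeast. Inhibition of growth was calculated against vehicle-exposed controls.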
# [5] = NCI Yeast Anticancer Drug Screen. Data for the bub3 strain (AID 167); details: S. cerevisiae bub3 mutant strain, hits give high values
# In short: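 Mutant yeast screening strain plus compound; vehicle-treated cultures serve as the 0% inhibition reference.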
# [6] = NCI Yeast Anticancer Drug Screen. Data for the mlh1 rad18 strain (AID 175); details: S. cerevisiae mlh1 rad18 strain growth inhibition, hits give high values
# In short: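 Vehicle-treated cultures served as the reference for growth inhibition in a yeast strain carrying DNA damage repair alterations exposed to each compound.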
# [7] = at 5.0 µM (retest, dose inferred, filed as 0.5)
# [8] = at 50.0 µM (retest, dose inferred, filed as 5.0)
Structure (SMILES),"growth inhibition [1, 7]","growth inhibition [1, 8]",growth inhibition ([1]; at 50.0 µM),"growth inhibition [2, 7]","growth inhibition [2, 8]",growth inhibition ([2]; at 50.0 µM),"growth inhibition [3, 7]","growth inhibition [3, 8]",growth inhibition ([3]; at 50.0 µM),"growth inhibition [4, 7]","growth inhibition [4, 8]",growth inhibition ([4]; at 50.0 µM),"growth inhibition [5, 7]","growth inhibition [5, 8]",growth inhibition ([5]; at 50.0 µM),"growth inhibition [6, 7]","growth inhibition [6, 8]",growth inhibition ([6]; at 50.0 µM)
O=[N+]([O-])c1cccc2nc3ccccc3c(NCCO)c12,78% (active),94% (active),86.8% (active),84% (active),98% (active),92% (active),82% (active),95% (active),91.5% (active),89% (active),96% (active),92% (active),28%,94% (active),87.2% (active),89% (active),96% (active),86.6% (active)
CCC(CC)COC(=O)C(C)=O,-2%,1%,-11.7%,2%,0%,19.4%,1%,3%,18.1%,-1%,-4%,25.6%,0%,5%,4.3%,-1%,2%,26.9%
CCCCCCCN(CCCCCCC)CC(O)c1ccc2ccc3ccccc3c2c1 (stereo not given),19%,76% (active),68.2%,8%,73% (active),62%,36%,85% (active),81.2% (active),13%,59%,38%,16%,78% (active),59.4%,12%,78% (active),79.2% (active)
CCc1ccccc1NC(=O)C1=C(C)NC(C)=C(C(=O)Nc2c(CC)cccc2CC)C1c1ccc2c(c1)OCO2 (stereo not given),30%,30%,89.5% (active),22%,22%,88.7% (active),29%,29%,89.3% (active),15%,15%,85.8% (active),24%,24%,90.3% (active),28%,28%,87.7% (active)
c1ccc2c(c1)Nc1cc3ccccc3cc1N2,41%,91% (active),74% (active),30%,61%,43.1%,11%,47%,36.3%,-9%,41%,22.9%,39%,80% (active),43.1%,37%,75% (active),61.6%
CS/C(N)=N/NC(=O)CCC(=O)Nc1cc(Cl)c(Cl)cc1Cl,3%,16%,24.7%,9%,-2%,3%,6%,16%,-10.2%,13%,13%,15%,4%,4%,-0.85%,5%,3%,19.5%
O=C(NCCCCCCNC(=O)n1cc(F)c(=O)[nH]c1=O)NCCCOCCOCCOCCOCCOCCOCCOCCOCCOCCOCCOCCOCCOCCOCCOCCOCCOCCOCCOCCOCCOCCCNC(=O)C(O)C(O)C(O)C(O)CO (stereo not given),6%,31%,42.2%,4%,60%,82% (active),23%,87% (active),76.8% (active),33%,8%,24.4%,11%,34%,-4.9%,7%,35%,-10.8%
CC(C)(C)c1cc(C(O)(C(F)(F)F)C(F)(F)F)c(S)c(C(O)(C(F)(F)F)C(F)(F)F)c1,8%,98% (active),98.8% (active),-6%,99% (active),99.3% (active),9%,98% (active),98.8% (active),16%,98% (active),99% (active),7%,97% (active),99% (active),4%,95% (active),99% (active)
O=C(O)c1ccc(/C=C2\COc3ccccc3C2=O)cc1,5%,85% (active),62.6%,14%,92% (active),67%,13%,96% (active),83.1% (active),5%,80% (active),52.8%,24%,94% (active),68.2%,4%,91% (active),84.5% (active)
O=C(O)CC(CCCc1ccccc1)C(=O)O (stereo not given),-1%,-3%,-7.45%,-41%,-3%,15.4%,-1%,-4%,-10.8%,-2%,-1%,40.9%,-5%,-7%,-1.1%,0%,-4%,2.55%
CC(C)C(C)OC(=O)Nc1cccc(O)c1 (stereo not given),-142%,-141%,35.3%,-48%,-53%,3.15%,-66%,-48%,18.1%,-50%,-54%,46.5%,-67%,-74%,2.3%,-144%,-102%,18.4%
CCCCCC(CO)C(O)(C(F)(F)F)C(F)(F)F (stereo not given),-23%,-5%,44.8%,-26%,7%,33.9%,1%,9%,65.4%,3%,15%,47.4%,0%,11%,-30.4%,-26%,-1%,49.1%
CC(C)OC(=O)c1ccc(NCC2=CC(=O)C=CC2=O)cc1Cl,53%,99% (active),90.7% (active),44%,100% (active),92.5% (active),55%,100% (active),91.2% (active),61%,100% (active),91.2% (active),55%,100% (active),88.9% (active),46%,99% (active),91.7% (active)
CCOC(=O)c1cc2c(nc1N)/C(=C/c1ccccc1)CCCC2,39%,95% (active),-24.4%,31%,96% (active),-34.6%,34%,96% (active),-29.2%,19%,80% (active),-15.4%,42%,97% (active),-11.4%,37%,95% (active),-21.1%
CCOCCC(=O)NNc1ccccc1,7%,43%,26.2%,0%,36%,6%,6%,41%,42.2%,5%,56%,56.8%,8%,83% (active),42.9%,19%,80% (active),58%
Cc1cc(N/N=C/c2cccc3ccccc23)c2cc3c(cc2n1)OCO3,7%,72% (active),99.2% (active),2%,79% (active),99% (active),27%,72% (active),99.1% (active),-6%,56%,97.8% (active),-3%,75% (active),99.2% (active),20%,91% (active),98.5% (active)
O=C(c1ccc([N+](=O)[O-])cc1)N1CCCSC1=S,19%,27%,26.8%,-7%,12%,22.2%,10%,21%,31.6%,21%,27%,27.2%,6%,11%,16%,11%,31%,60.5%
COC(=O)/C=C1/Nc2ccc(Cl)cc2C(=O)NC1=O,44%,56%,39.3%,36%,45%,27.2%,36%,54%,58.9%,23%,42%,28.9%,41%,80% (active),30.8%,40%,52%,33.5%
NC(CCCNc1nc(O)cc(=O)[nH]1)C(=O)O (stereo not given),-166%,-176%,18.2%,-51%,-54%,13.4%,-66%,-68%,7.3%,-63%,-80%,66%,-68%,-73%,0.7%,-127%,-125%,-5%
CC1SC(=S)N(c2ccc(Cl)cc2)C1=O (stereo not given),4%,68%,71% (active),0%,31%,80.7% (active),2%,47%,45.5%,3%,28%,-108%,-3%,28%,85.5% (active),3%,69%,71.8% (active)
